ALR H2O2 inh: human ALR oxidase inhibition via reduced H2O2; P55789; purified ALR, DTT oxidation, H2O2 HRP-luminol luminescence; inhibition, % (test concentration not listed); hit rate 3.8% among 290,000; AID 485317;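 active = mean replicate inhibition above about 79%, with every replicate also reaching it, limit read from the data; inconclusive = only one of the two criteria met; inactive = mean below limit and not every replicate reaching it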
SUMO HTRF inh: blocks human SUMOylation mediated by UBC9; P63279; HTRF SUMOylation assay, SAE1/SAE2 + UBC9, in vitro; inhibition, % at 35 µM; hit rate 0.36% among 290,000; AID 2006; in the data active = inhibition above about 50%, passing the limit was not always enough; inconclusive = no clear call, values can overlap the other calls
Target sequence (P63279 whole entry, looked up): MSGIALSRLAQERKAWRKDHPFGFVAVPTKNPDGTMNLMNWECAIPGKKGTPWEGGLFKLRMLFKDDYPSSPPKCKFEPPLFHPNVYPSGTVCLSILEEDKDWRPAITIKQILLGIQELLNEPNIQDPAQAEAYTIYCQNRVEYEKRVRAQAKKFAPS
Cardio protect: myocardial damage modulation in H9c2 cells | H9c2 cardiomyocytes, H2O2 injury protection, ATPLite, 2 h | protection from H2O2 cell death, % at 20 µM | hit rate 0.63% among 360,000 | AID 588492;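 active = compounds giving at least 50% protection of heart cells from peroxide-induced death in the single-dose screen, raw or plate-pattern-corrected value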
NTR1 ag: activates human neurotensin receptor 1. P30989. activation, % at 20 µM. hit rate 0.17% among 330,000. NTR1-U2OS beta-arrestin-GFP spot imaging, agonist mode;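 active = activation at or above 40% of the spot to cytoplasm intensity ratio, with at least 20 cells analyzed; inconclusive = wells under 20 cells, flagged as cytotoxic or low count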
Target sequence (P30989 whole entry, looked up): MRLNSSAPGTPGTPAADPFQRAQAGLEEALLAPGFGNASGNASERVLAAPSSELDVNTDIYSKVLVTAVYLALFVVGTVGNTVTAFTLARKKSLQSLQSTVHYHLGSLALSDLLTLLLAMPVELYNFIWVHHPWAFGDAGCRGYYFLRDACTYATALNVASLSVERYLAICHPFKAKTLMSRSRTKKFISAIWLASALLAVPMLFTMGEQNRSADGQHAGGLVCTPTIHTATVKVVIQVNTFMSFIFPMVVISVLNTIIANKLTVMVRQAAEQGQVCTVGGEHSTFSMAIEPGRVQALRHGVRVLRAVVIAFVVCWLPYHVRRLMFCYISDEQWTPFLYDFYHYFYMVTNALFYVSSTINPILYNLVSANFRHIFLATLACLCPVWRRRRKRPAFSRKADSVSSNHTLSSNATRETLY
Of the large screens only hits and unclear results are named; the others gave an inactive call. This is a sample that favours compounds with a hit; in the whole collection about 3.9% have one here.

CC(=O)Nc1nonc1NC(C)=O	none (no result: ALR H2O2 inh)
O=c1[nH]c(=S)[nH]c2c1C(c1ccc(F)cc1)OC(C1CCCCC1)C2 (configuration not stated)	none (no result: ALR H2O2 inh, SUMO HTRF inh, NTR1 ag)
Cc1ccc(S(=O)(=O)Nc2nc3ccccc3nc2NCc2ccco2)cc1C	ALR H2O2 inh inconclusive
COc1ccccc1NS(=O)(=O)c1cccc(C(=O)N/N=C(\C)c2ccc(-n3ccnc3)cc2)c1	none
Cc1cccc(-c2nc(CS(=O)CC(=O)N3CC(C)CC(C)C3)c(C)o2)c1 (configuration not stated)	ALR H2O2 inh 96
CN(C)c1ccc(/C=C(\C#N)c2ccccc2)cc1	none (no result: ALR H2O2 inh, NTR1 ag)
Cc1ccc(C(=O)Nc2ccc(O)cc2C(=O)O)cc1C	ALR H2O2 inh 97.7
Nn1c(SCC(=O)NC2CCCCC2)nnc1-c1ccc(Cl)cc1	none
COc1cc(/C=N/Nc2ccc(Cl)c(C(=O)O)c2)ccc1OC(=O)c1cccs1	ALR H2O2 inh 97
CCOc1cc(-c2cc(-c3ccc(N)cc3)nc(N)c2C#N)ccc1O	Cardio protect 116 (no result: ALR H2O2 inh)
O=C(O)COc1ccc(/C=N/NC(=O)c2ccc(-c3csc(Nc4ccc(Cl)cc4)n3)cc2)cc1	SUMO HTRF inh 86.0 (no result: ALR H2O2 inh, NTR1 ag)
COc1ccc(NC2c3ccccc3C(=O)N2c2cccnc2)cc1Cl (configuration not stated)	ALR H2O2 inh 83
Cc1occc1-c1nnc(SCC(=O)c2cc3ccccc3oc2=O)o1	ALR H2O2 inh 98
N#CC1=C(N)Oc2n[nH]c(-c3ccccc3)c2C1c1cccnc1 (configuration not stated)	none
CCOC(=O)CNc1nnc(SCC(=O)OCC)[nH]c1=O	ALR H2O2 inh 100
CCCCCC(=O)Nc1ccc(-c2csc(C)n2)cc1	none
COc1ccc(CNC(=O)/C(C)=C\C(=O)O)cc1	none
Cc1ccc([N+](=O)[O-])cc1N=Nc1c(-c2ccc([N+](=O)[O-])cc2)[nH]n(C(N)=S)c1=O	none (no result: ALR H2O2 inh, NTR1 ag)
CCCC[n+]1ccn(-c2nc3ccccc3nc2[N-]S(=O)(=O)c2ccccc2)c1	none
COc1cccc(-c2cnc3c(NC=O)cc(-c4cc(OC)c(OC)c(OC)c4)cn23)c1	Cardio protect 71.3 (no result: ALR H2O2 inh, SUMO HTRF inh, NTR1 ag)
CC(C)c1ccc(/C=C/C(=O)CCC(=O)O)cc1	ALR H2O2 inh 98
CN1/C(=C\C=C2/SC(=S)N(CC(=O)O)C2=O)C(C)(C)c2ccccc21	ALR H2O2 inh 98
COc1cc(/C=N\N=C2/SC(CC(=O)O)C(=O)N2c2ccc(O)cc2)ccc1O (configuration not stated)	ALR H2O2 inh 99.5
NC1=NC2(CCN(Cc3ccccc3)CC2)n2c(nc3ccccc32)N1	none
Cc1ccc(C(=O)NCCSCc2ccc(Cl)cc2Cl)cc1[N+](=O)[O-]	ALR H2O2 inh 88.6
CN(C)CCCN=c1cc(-c2ccccc2)oc2ccc(Cl)cc12	none (no result: ALR H2O2 inh, NTR1 ag)
O=C(CCc1nc2ccccc2c(=O)[nH]1)Nc1nc(-c2cccs2)cs1	Cardio protect 64.7 (no result: SUMO HTRF inh)
COc1ccc(-c2[nH]c(-c3ccccc3)nc2SCC(=O)Nc2nccs2)cc1	ALR H2O2 inh 98
COC(OC)c1nc(SCC(=O)Nc2cccc(Cl)c2)ncc1C(=O)O	ALR H2O2 inh 99
Cc1cc(C)cc(N(C(=O)c2ccccn2)C(C(=O)NC2CCCCC2)c2cccs2)c1 (configuration not stated)	none
COc1ccc(/C=C/C(=O)c2ccc(O)cc2)cc1CN1CCOCC1	none
O=C(c1ccc2c(c1)OCO2)N1CCN=C1SCc1ccccc1	ALR H2O2 inh 92.7
CCOC(=O)CC1CCCCN1Cc1nc(-c2ccc(F)c(OC)c2)oc1C (configuration not stated)	none
O=C(Nc1c(C(=O)C2CC2)oc2ccccc12)c1ccc(Cl)cc1	none
CCC(/C=C1\Sc2ccc(OC)cc2N1CCO)=C\c1sc2ccc(OC)cc2[n+]1CCO	none
CC(C)N=Cc1c(O)[nH]c2ccccc12	ALR H2O2 inh 99
C=CCn1c(SCC(=O)NCCc2ccccc2)nc2c([nH]c3ccccc32)c1=O	none
CCOc1cc(NC(=O)c2ccco2)c(OCC)cc1NC(=O)c1cc(OC)c(OC)c(OC)c1	none
COc1cccc(-c2ccc(=O)n(CC(=O)NCCN3CCOCC3)n2)c1	none
Cc1ccc(CCCNC(=O)C2CCC(=O)N(Cc3cccc(F)c3)C2)cc1 (configuration not stated)	none
O=C1CC(Nc2ccc(N3CCOCC3)cc2)C(=O)N1c1cccc(C(F)(F)F)c1 (configuration not stated)	none (no result: ALR H2O2 inh)
O=C(N/N=C\c1ccc2c(c1)OCO2)c1cncc(Br)c1	none
O=C(CSCC(=O)Nc1nccs1)Nc1ccccc1	ALR H2O2 inh 99
CCOC(=O)C1CCCN(c2c(NCCc3cccc(C)c3)c(=O)c2=O)C1 (configuration not stated)	none
Nc1ccc(Cc2ccc(N)c(C(=O)O)c2)cc1C(=O)O	none
CCOC(=O)Nc1sc2c(c1C(N)=O)CCC(C)C2 (configuration not stated)	none
Cc1c(C(=O)OC(C)C)sc2nc[nH]c(=O)c12	none
COc1ccc(NC2CCCN(C(=O)CCc3ccncc3)C2)cc1OC (configuration not stated)	ALR H2O2 inh 95
O=C(N/N=C/c1cccc([N+](=O)[O-])c1)c1cc2ccccc2o1	none
O=C(COC(=O)/C=C/c1ccc([N+](=O)[O-])cc1)NCC1CCCO1 (configuration not stated)	ALR H2O2 inh 95
Cc1oc(-c2ccccc2Cl)nc1CS(=O)CC(=O)NCCCN1CC(C)CC(C)C1 (configuration not stated)	ALR H2O2 inh 88.5
O=C(/C=C/c1ccc(O)c(O)c1)OC1C(O)CC(OC(=O)/C=C/c2ccc(O)c(O)c2)(C(=O)O)CC1O (configuration not stated)	ALR H2O2 inh 99 (no result: NTR1 ag)
CCN(CC)Cc1cc(O)c(CN(CC)CC)cc1O	Cardio protect 55 (no result: ALR H2O2 inh, NTR1 ag)
O=C(CSc1ccccn1)N1CCCC(Nc2ccc(F)c(F)c2)C1 (configuration not stated)	none
CCN(CC(=O)Nc1ccc(NC(C)=O)cc1)C(=O)CSCC(=O)Nc1ccc(C)cc1	none (no result: SUMO HTRF inh)
Cc1cccc(C)c1NC(=O)c1nc(S(=O)(=O)Cc2ccccc2)ncc1Cl	ALR H2O2 inh 97
O=C(c1cc(-c2ccc(O)cc2)on1)N1CCN(c2ccccc2)CC1	ALR H2O2 inh 81
COc1ccccc1C(NC(C)=O)c1c(O)ccc2ccc(O)cc12 (configuration not stated)	ALR H2O2 inh 95 (no result: SUMO HTRF inh)
CCOc1ccccc1/C=N/NC(=O)c1cccc(S(=O)(=O)N2CCOCC2)c1	none
CCOC(=O)/C(C#N)=C/c1ccc(OC(=O)c2ccccn2)cc1	ALR H2O2 inh 98 (no result: NTR1 ag)
Cc1ccc(N=Nc2c(=O)[nH]n3c(C)cc(C)nc23)cc1	none
CCOC(=O)N1CCC(N2C(=O)c3cc(C(=O)NC4CCCCC4)ccc3C2O)CC1 (configuration not stated)	ALR H2O2 inh 94.0
CCC(CC)C(=O)c1c[nH]c(C(=O)NCc2cccs2)c1	none
CN(C)c1ccc(C2N(c3ccc(F)cc3)C(=O)C3CCCN32)cc1 (configuration not stated)	ALR H2O2 inh 97.4
COc1ccc(N2CCN(C(=O)CCCC(=O)c3ccccc3)CC2)cc1	none
CCc1nc2ccccc2c(C(=O)Nc2ccc(C)cc2)c1C	none
O=C(O)c1ccc(-n2c(/C=C/c3ccccc3)nc3ccccc3c2=O)cc1	ALR H2O2 inh 98.9
Cc1cc2nc(-c3ccc(SCC(=O)NC(C)C)nc3)[nH]c2cc1C	none (no result: Cardio protect)
Cc1onc(-c2ccccc2)c1C(=O)NNC(=S)NC(=O)/C=C/c1ccccc1	ALR H2O2 inh 76
Cc1oc(-c2cccs2)nc1CS(=O)CC(=O)NC1CCCCCC1 (configuration not stated)	ALR H2O2 inh 98.6
CSc1cccc(NC(=O)CN2C(=O)c3ccccc3S2(=O)=O)c1	ALR H2O2 inh 95
O=C(N/N=C\c1cn[nH]c1-c1ccc(Cl)cc1)c1cccs1	SUMO HTRF inh 52 (no result: ALR H2O2 inh)
Cc1ccccc1CNC(=O)c1[nH]c(C(F)(F)F)nc1-c1ccccc1	none (no result: ALR H2O2 inh, SUMO HTRF inh, NTR1 ag)
CC(=O)c1ccc(NC(=O)c2ccc3nc(-c4ccco4)c(-c4ccco4)nc3c2)cc1	SUMO HTRF inh 91.8
O=C(CCn1c(=O)oc2ccccc21)N1CCN(c2ccc(F)cc2)CC1	ALR H2O2 inh 97

High-throughput results as filed in PubChem.
